Data reported in article PMC12431657, “Discovery and mechanistic insights of dibenzoylmethane as a broad spectrum inhibitor of coronavirus” (PLOS Pathogens, 2025).
Like-named read-outs stand apart in the source and are kept apart here. Among all 3,300 compounds or so, about 95 (3%) showed an effect of 50% or more. This excerpt belongs to a sample that is enriched for strong results. Peptide text beside a SMILES is read from it.

Tested on: HCoV-229E
Parameters: species or system Huh-7; HTS, protection from HCoV-229E induced cell death, luminescent cell viability (CellCounting-Lite 2.0), inhibition rate
Conditions: 24 h post infection, 1 h compound pre-incubation, 10 µM, inhibitor

Row | Structure (SMILES) | 229E Inhibition rate | 229E Inhibition rate (229E Inhibition rate, 24 h)
1 | Cc1cccc(CC(=O)O)c1 [m-Tolylacetic acid] | 18.9% | 
2 | O=C1O[C@H]([C@@H](O)CO)C(O)=C1O [L-Ascorbic acid] |  | 17.7%
3 | OC[C@H]1O[C@@](CO)(O[C@H]2O[C@H](CO[C@@H]3O[C@H](CO)[C@@H](O)[C@H](O)[C@H]3O)[C@@H](O)[C@H](O)[C@H]2O)[C@@H](O)[C@@H]1O [Gentianose] | 0% | 
4 | OC[C@H]1O[C@H](OC[C@H]2O[C@H](OC[C@H]3O[C@H](O[C@]4(CO)O[C@H](CO)[C@@H](O)[C@@H]4O)[C@H](O)[C@@H](O)[C@@H]3O)[C@H](O)[C@@H](O)[C@H]2O)[C@H](O)[C@@H](O)[C@H]1O [Stachyose (tetrahydrate)] | 43.8% | 
5 | OC[C@H]1O[C@H](OC[C@H]2O[C@H](O[C@]3(CO)O[C@H](CO)[C@@H](O)[C@@H]3O)[C@H](O)[C@@H](O)[C@@H]2O)[C@H](O)[C@@H](O)[C@H]1O [Raffinose] | 52.1% | 
6 | C=C(C)[C@@H]1CC[C@]2(C(=O)O[C@@H]3O[C@H](CO[C@@H]4O[C@H](CO)[C@@H](O[C@@H]5O[C@@H](C)[C@H](O)[C@@H](O)[C@H]5O)[C@H](O)[C@H]4O)[C@@H](O)[C@H](O)[C@H]3O)CC[C@]3(C)[C@H](CC[C@@H]4[C@@]5(C)CC[C@H](O[C@@H]6OC[C@H](O)[C@H](O)[C@H]6O[C@@H]6O[C@@H](C)[C@H](O)[C@@H](O)[C@H]6O)[C@@](C)(CO)[C@@H]5CC[C@]43C)[C@@H]12 [Pulchinenoside C] | 12.2% | 
7 | C=C1C(=O)O[C@@H]2C[C@@]3(C)CCCC(=C)[C@@H]3C[C@H]12 [Isoalantolactone] | 20.6% | 
8 | C[C@@H]1C[C@H]2OC(=O)[C@@]3(C)CCC[C@@](C)([C@@H]23)[C@@]1(O)CCc1ccoc1 [Marrubiin] | 59.8% | 
9 | CC1=C2C(=O)O[C@@H](c3ccoc3)[C@]2(C)CCC1 [Fraxinellone] | 13.5% | 
10 | C[C@@H](O)[C@@H](C)O [2,3-Butanediol] |  | 20.3%
11 | O=C(CCCCCCCCc1ccc(O)c(O)c1)c1c(O)cccc1O [Malabaricone C] | 42.8% | 
12 | CC(C)=CCc1c(O)cc(O)c2c(=O)cc(-c3ccc(O)cc3)oc12 [Licoflavone C] | 28.1% | 
13 | O=c1c(-c2ccc(O)cc2)coc2cc(O)cc(O)c12 [Genistein] | 17.6% | 
14 | CC(C)=CCc1c(O)cc(O)c2c(=O)c(-c3ccc(O)cc3)coc12 [Lupiwighteone] | 63.8% | 
15 | CC(C)=CCc1c(-c2ccc(O)cc2O)oc2c(CC=C(C)C)c(O)cc(O)c2c1=O [Mulberrin] | 20.6% | 
16 | CC(C)=CCc1cc(-c2coc3cc(O)cc(O)c3c2=O)cc(O)c1O [Glycyrrhisoflavone] | 62.7% | 
17 | CC(C)=CCc1c(O)ccc(-c2coc3cc(O)cc(O)c3c2=O)c1O [Licoisoflavone A] | 0% | 
18 | COc1cc2c(cc1OC)-c1cc3ccc4c(c3c(=O)n1CC2)OCO4 [8-Oxoepiberberine] | 17.9% | 
19 | O=C(O)C1CCCCN1O (stereo not drawn) [N-Hydroxypipecolic acid] | 19% | 
20 | COC(=O)[C@@]1(C)CC[C@]2(C(=O)O)CC[C@]3(C)C(=CC[C@@H]4[C@@]5(C)C[C@H](O)[C@H](O)[C@@](C)(CO)[C@@H]5CC[C@]43C)[C@@H]2C1 [Phytolaccagenin] | 22.3% | 
21 | CSCC[C@H](NC(=O)[C@H](CC(C)C)NC(=O)CNC(=O)[C@H](Cc1ccccc1)NC(=O)[C@H](Cc1ccccc1)NC(=O)[C@H](CCC(N)=O)NC(=O)[C@H](CCC(N)=O)NC(=O)[C@@H]1CCCN1C(=O)[C@H](CCCCN)NC(=O)[C@@H]1CCCN1C(=O)[C@@H](N)CCCN=C(N)N)C(N)=O [Substance P] | 0% | 
22 | CC[C@H](C)[C@H](N)C(=O)N[C@@H](C)C(=O)N[C@@H](CCCN=C(N)N)C(=O)N[C@@H](CCCN=C(N)N)C(=O)N[C@@H](Cc1cnc[nH]1)C(=O)N1CCC[C@H]1C(=O)N[C@@H](Cc1ccc(O)cc1)C(=O)N[C@@H](Cc1ccccc1)C(=O)N[C@@H](CC(C)C)C(=O)O [Kinetensin] (H-IARRHPYFL-OH) | 56.1% | 
23 | CC(C)[C@H](NC(=O)[C@H](CC(=O)O)NC(=O)[C@H](CCCCN)NC(=O)[C@@H](N)CCCN=C(N)N)C(=O)N[C@@H](Cc1ccc(O)cc1)C(=O)O [Thymopentin] (H-RKDVY-OH) |  | 21.6%
24 | N[C@H](CC(=O)O)C(=O)O [(-)-Aspartic acid] | 9.6% | 

Row | Structure (SMILES) | 229E Inhibition rate | 229E Inhibition rate (229E Inhibition rate, 24 h)
25 | Cc1c(N)nc([C@H](CC(N)=O)NC[C@H](N)C(N)=O)nc1C(=O)N[C@H](C(=O)N[C@H](C)[C@@H](O)[C@H](C)C(=O)N[C@H](C(=O)NCCc1nc(-c2nc(C(=O)NCCC[S+](C)C)cs2)cs1)[C@@H](C)O)[C@@H](O[C@@H]1O[C@@H](CO)[C@@H](O)[C@H](O)[C@@H]1O[C@H]1O[C@H](CO)[C@@H](O)[C@H](OC(N)=O)[C@@H]1O)c1cnc[nH]1 [Bleomycin (sulfate)] | 12.9% | 
26 | CC(C)=CCC[C@H](C)CC=O [(S)-(-)-Citronellal] | 6.7% | 
27 | C[C@@H]1CC[C@@]2(OC1)O[C@H]1C[C@H]3[C@@H]4CC=C5C[C@@H](O)C[C@@H](O[C@@H]6O[C@H](C)[C@H](O)[C@H](O[C@@H]7OC[C@@H](O)[C@H](O)[C@H]7O)[C@H]6O[C@@H]6O[C@@H](C)[C@H](O)[C@@H](O)[C@H]6O)[C@]5(C)[C@H]4CC[C@]3(C)[C@H]1[C@@H]2C [Ophiopogonin D'] |  | 6.6%
28 | C[C@@H]1CC[C@@]2(OC1)O[C@H]1C[C@H]3[C@@H]4CC=C5C[C@@H](O)C[C@@H](O[C@@H]6O[C@H](C)[C@H](O)[C@H](O[C@@H]7OC[C@@H](O)[C@H](O)[C@H]7O)[C@H]6O[C@@H]6O[C@H](CO)[C@@H](O)[C@H](O)[C@H]6O)[C@]5(C)[C@H]4CC[C@]3(C)[C@H]1[C@@H]2C [Saponin C, from Liriope muscari] | 0% | 
29 | C[C@@H]1CC[C@@]2(OC1)O[C@H]1C[C@H]3[C@@H]4CC=C5C[C@@H](O)C[C@@H](O[C@@H]6O[C@H](C)[C@H](O)[C@H](O[C@@H]7OC[C@@H](O)[C@H](O)[C@H]7O)[C@H]6O[C@@H]6O[C@@H](C)[C@H](O)[C@@H](O)[C@H]6O)[C@]5(C)[C@H]4CC[C@]3(C)[C@H]1[C@@H]2C [Ophiopogonin D] |  | 50.3%
30 | CCC(C)(O)C(=O)O (stereo not drawn) [2-Hydroxy-2-methylbutanoic acid] | 0% | 
31 | C[C@@H]1O[C@@H](OC[C@H]2O[C@@H](Oc3c(-c4ccc(OCCO)c(OCCO)c4)oc4cc(OCCO)cc(O)c4c3=O)[C@H](O)[C@@H](O)[C@@H]2O)[C@H](O)[C@H](O)[C@H]1O [Troxerutin] | 50.2% | 
32 | COc1cc(O)c2c(=O)c(O[C@@H]3O[C@H](CO[C@@H]4O[C@@H](C)[C@H](O)[C@@H](O)[C@H]4O)[C@@H](O)[C@H](O)[C@H]3O)c(-c3ccc(OC)c(O)c3)oc2c1 [Ombuoside] | 41.9% | 
33 | C[C@@H]1O[C@@H](OC[C@H]2O[C@@H](Oc3c(-c4ccc(O)cc4)oc4cc(O[C@@H]5O[C@@H](C)[C@H](O)[C@@H](O)[C@H]5O)cc(O)c4c3=O)[C@H](O)[C@@H](O)[C@H]2O)[C@H](O)[C@H](O)[C@H]1O [Robinin] | 8.6% | 
34 | O=C1CCNC(=O)N1 [Dihydrouracil] | 0% | 
35 | COc1c(O)cc2oc3cc4c(c(O)c3c(=O)c2c1CC=C(C)C)CCC(C)(C)O4 [3-Isomangostin] | 11.6% | 
36 | N[C@H](CS)C(=O)O [D-Cysteine] | 6.6% | 
37 | O=C[C@H](O)[C@@H](O)[C@@H](O)[C@H](O)C(=O)O [D-Galacturonic acid (hydrate)] | 6.7% | 
38 | O=C[C@H](O)[C@@H](O)[C@H](O)[C@H](O)C(=O)O [D-Glucuronic acid] | 57.5% | 
39 | O=C(O)[C@@H](O)[C@H](O)[C@H](O)[C@@H](O)C(=O)O [Mucic acid] | 0% | 
40 | CC(C)=CCc1c(O)cc2c(c1O)C(=O)C[C@@H](c1ccc(O)cc1)O2 [(2S)-6-Prenylnaringenin] | 22.5% | 
41 | CC[C@]12C=CCN3CC[C@]4(C(=C(C(=O)OC)C1)Nc1ccccc14)[C@@H]32 [Tabersonine] | 0% | 
42 | O=C(O)CCC(=O)OC[C@@H](NC(=O)C(Cl)Cl)[C@H](O)c1ccc([N+](=O)[O-])cc1 [Chloramphenicol succinate (sodium)] | 54% | 
43 | COC(=O)[C@]1(O)C[C@@H](O)[C@@H](O)[C@H](OC(=O)/C=C/c2ccc(O)c(O)c2)C1 [3-O-Caffeoylquinic acid methyl ester] | 24.2% | 
44 | COc1cc(C(=O)O)cc(OC)c1OC [3,4,5-Trimethoxybenzoic acid] | 11.2% | 
45 | COc1cc(CCC(=O)O)cc(OC)c1OC [3-(3,4,5-Trimethoxyphenyl)propanoic acid] | 55.1% | 
46 | COc1cc(CCC(=O)O)ccc1O [Dihydroferulic acid] | 28.8% | 
47 | C[C@H](CCC(=O)O)[C@H]1CC[C@H]2[C@@H]3[C@H](O)C[C@@H]4CC(=O)CC[C@]4(C)[C@H]3C[C@H](O)[C@]12C [3-Oxocholic acid] | 4.2% | 
48 | CC[C@H](CC[C@@H](C)[C@H]1CC[C@H]2[C@@H]3CC[C@H]4C[C@@H](O)CC[C@]4(C)[C@H]3CC[C@]12C)C(C)C [Stigmastanol] | 12.4% | 
